From PubChem BioAssay (NCI) come the findings set out here.

About 83,000 compounds went through this panel and 20% of them were active in at least one assay; those are over-represented in the sample as a whole.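 Negative percent growth values reflect cell death: -40 means 40% of the cells present at the start died, and -100 means all died.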 Unmarked numbers belong to inactive results. Calls of active or inactive are those of the source. How the source made its calls: active means growth percent below 10; inactive means the rest.

Some test systems named below: NCI-H23 lung; NCI-H226 lung; NCI-H322M lung; HOP-62 NSCLC; NCI-H460 lung; HOP-92 NSCLC; NCI-H522 lung; A549/ATCC NSCLC; 786-0 renal; COLO 205 colon; DU-145 prostate; K-562 leukemia; MALME-3M melanoma; MDA-MB-231 breast; RXF 393 renal; SF-268 CNS; SF-295 CNS; SF-539 CNS; UACC-257 melanoma; M14 melanoma.
Common to all, as to experiment: NCI-60 one-dose screen, 48 h (100 = growth as untreated, 0 = no growth, -100 = all killed)
Common to all, as to conditions: 10 µM unless noted

For `O=C1Nc2ccc(Cl)cc2/C1=C/c1ccc[nH]1`, the growth with NCI-H23 lung is 66.3%; in the experiment on NCI-H226 lung, 97.4%; in the experiment with NCI-H322M lung, 69.4%; in the experiment with HOP-62 NSCLC, 95.8%; in the experiment on NCI-H460 lung, 82.3%; in the experiment on HOP-92 NSCLC, 133%. In addition, the growth is 71.4% with NCI-H522 lung; 90.3% in the experiment with A549/ATCC NSCLC; 108% in the experiment with 786-0 renal; 126% in the experiment on COLO 205 colon; 83.6% in the experiment with DU-145 prostate; 100% with K-562 leukemia. The growth is 99.1% in the experiment on MALME-3M melanoma; 40.7% in the experiment with MDA-MB-231 breast; 74% in the experiment with RXF 393 renal; 96.4% in the experiment with SF-268 CNS; 109% with SF-295 CNS; 88.6% in the experiment on SF-539 CNS. In addition, the growth with UACC-257 melanoma was 118%; in the experiment with M14 melanoma, 78.4%.
`O=C(N/N=C/c1ccc(Cl)cc1)c1ccc(NC(=O)c2ccccn2)cc1`: the growth with NCI-H23 lung was 54.5%; in the experiment with NCI-H226 lung, 42.8%; in the experiment with NCI-H322M lung, 66.4%; in the experiment with HOP-62 NSCLC it was 59.4%; with NCI-H460 lung, 4.21% (active); in the experiment with HOP-92 NSCLC, 51.6%. Also, the growth in the experiment with NCI-H522 lung is 73.3%; with A549/ATCC NSCLC, 26.1%; with 786-0 renal, 4.44% (active); with COLO 205 colon, 59.1%; with DU-145 prostate, 60.7%; in the experiment on K-562 leukemia, 61%. The growth with MALME-3M melanoma is 44.9%; in the experiment on MDA-MB-231 breast, 41.4%; in the experiment with RXF 393 renal it was 64.7%; in the experiment with SF-268 CNS it was 70.5%; in the experiment with SF-295 CNS it was 56.4%; in the experiment with SF-539 CNS it was 46%. The growth in the experiment on UACC-257 melanoma was 63.3%; in the experiment with M14 melanoma it was 55.4%.
With `CCN1CCN(CCNc2nccc(-c3c(-c4ccc(F)c(O)c4)nc4occn34)n2)S1(=O)=O`, the growth in the experiment on NCI-H23 lung was 14%; in the experiment on NCI-H226 lung, 6.71% (active); in the experiment with NCI-H322M lung, 64.3%; in the experiment on HOP-62 NSCLC it was 33.7%; in the experiment with NCI-H460 lung it was 34.9%; in the experiment on HOP-92 NSCLC it was 68.5%. The growth with NCI-H522 lung was -3.38% (active); with A549/ATCC NSCLC it was 23%; in the experiment on 786-0 renal it was 56.7%; in the experiment on COLO 205 colon, 29%; in the experiment with DU-145 prostate it was 26.8%; with K-562 leukemia it was 10.3%. Besides, the growth in the experiment with MALME-3M melanoma is 26.4%; in the experiment with MDA-MB-231 breast, 73.2%; in the experiment on RXF 393 renal, 25.8%; in the experiment on SF-268 CNS, 28%; in the experiment on SF-295 CNS, 28.9%; in the experiment with SF-539 CNS, 75.9%. Besides, the values for the growth in the experiment with UACC-257 melanoma and in the experiment on M14 melanoma were 43.6% and 21.6%, respectively.
As for `CSc1ccc(N2C(=N)C(=S)N(c3ccc(C)cc3)C2=O)cc1`, the growth with NCI-H23 lung is 98.3%; in the experiment on NCI-H226 lung, 96.3%; with NCI-H322M lung it was 99%; in the experiment with HOP-62 NSCLC it was 86.2%; in the experiment on NCI-H460 lung it was 102%; in the experiment with HOP-92 NSCLC, 90%. The growth with NCI-H522 lung was 80.5%; in the experiment on A549/ATCC NSCLC it was 87.6%; in the experiment on 786-0 renal, 91.5%; in the experiment with COLO 205 colon, 98%; in the experiment on DU-145 prostate, 104%; in the experiment with K-562 leukemia it was 82%. Besides, the growth in the experiment with MALME-3M melanoma is 94.4%; in the experiment with MDA-MB-231 breast it was 101%; with RXF 393 renal, 113%; in the experiment on SF-268 CNS it was 90.7%; with SF-295 CNS, 96.1%; in the experiment with SF-539 CNS, 92.8%. For the same compound, the growth in the experiment on UACC-257 melanoma is 99.7%; in the experiment on M14 melanoma, 86.1%.
On to `CNC(=O)c1cc(Oc2ccc3c(c2)sc2nc(-c4ccc(NC(=O)[C@@H](NC(=O)OC)C(C)C)cc4)cn23)ccn1`, for which the growth with NCI-H23 lung is 77.6%; in the experiment on NCI-H226 lung it was 56.9%; with NCI-H322M lung it was 107%; in the experiment with HOP-62 NSCLC, 82.5%; with NCI-H460 lung, 87.6%; with HOP-92 NSCLC it was 61.7%. The growth in the experiment with NCI-H522 lung was 43.6%; in the experiment on A549/ATCC NSCLC, 80.8%; with 786-0 renal it was 87.4%; in the experiment with COLO 205 colon it was 63.9%; in the experiment on DU-145 prostate it was 84.8%; with K-562 leukemia, 47.3%. Further, the growth in the experiment with MALME-3M melanoma is 49.4%; in the experiment on MDA-MB-231 breast it was 71.9%; in the experiment with RXF 393 renal, 85.3%; with SF-268 CNS, 82.5%; in the experiment with SF-295 CNS, 68.7%; in the experiment on SF-539 CNS, 88.2%. Also, the figures for the growth with UACC-257 melanoma and in the experiment on M14 melanoma were 59.5% and 64.1%, respectively.
For `Cc1ccc(NC(=O)c2cc3ccccc3cc2O)c(C)c1`, the growth is 71.9% in the experiment on NCI-H23 lung; 86.6% in the experiment with NCI-H226 lung; 94.4% in the experiment with NCI-H322M lung; 89.3% in the experiment on HOP-62 NSCLC; 79.9% with NCI-H460 lung; 36.4% in the experiment with HOP-92 NSCLC. The growth is -1.58% (active) in the experiment with NCI-H522 lung; 106% with A549/ATCC NSCLC; 84.7% in the experiment with 786-0 renal; 78.5% in the experiment on COLO 205 colon; 96.3% in the experiment on DU-145 prostate; 63.6% with K-562 leukemia. The growth was 69.8% in the experiment with MALME-3M melanoma; 97.8% in the experiment on MDA-MB-231 breast; 113% in the experiment with RXF 393 renal; 102% in the experiment on SF-268 CNS; 94.1% in the experiment on SF-295 CNS; 78.7% in the experiment on SF-539 CNS. For the same compound, the figures for the growth in the experiment on UACC-257 melanoma and with M14 melanoma were 86.3% and 86.9%, respectively.
In the case of `C=C1C(=O)O[C@H]2[C@H]1CC/C(COC(=O)C(=O)c1c[nH]c3ccc(Cl)cc13)=C\CC[C@@]1(C)O[C@@H]21`, the growth in the experiment on NCI-H23 lung was -55.7% (active); in the experiment on NCI-H226 lung, -73% (active); with NCI-H322M lung, -76.2% (active); in the experiment with HOP-62 NSCLC, -53.1% (active); in the experiment on NCI-H460 lung it was -72.9% (active); in the experiment with HOP-92 NSCLC, -92.8% (active). Besides, the growth with NCI-H522 lung was -48.4% (active); with A549/ATCC NSCLC, -82.2% (active); with 786-0 renal, -99.1% (active); in the experiment on COLO 205 colon, -51.9% (active); with DU-145 prostate it was -96.2% (active); with K-562 leukemia, 2.92% (active). The growth was -75.7% (active) with MALME-3M melanoma; -74.8% (active) with MDA-MB-231 breast; -92.9% (active) in the experiment on RXF 393 renal; -81.3% (active) with SF-268 CNS; -10.6% (active) with SF-295 CNS; -78.5% (active) with SF-539 CNS. The growth in the experiment on UACC-257 melanoma was -75.9% (active); in the experiment on M14 melanoma, -83.1% (active).
For the compound `CN1C(=O)/C(=C/c2ccc(C(=O)Nc3ncc(Cc4cccc(C(F)(F)F)c4)s3)cc2)SC1=S`, the growth is 37.5% with NCI-H23 lung; 58% in the experiment with NCI-H226 lung; 69.5% with NCI-H322M lung; 58.5% in the experiment on HOP-62 NSCLC; 30.1% in the experiment on NCI-H460 lung; 27.3% in the experiment with HOP-92 NSCLC. For the same compound, the growth in the experiment with NCI-H522 lung is 35.5%; in the experiment with A549/ATCC NSCLC it was 47.4%; with 786-0 renal, 65%; in the experiment on COLO 205 colon, 53%; with DU-145 prostate, 68.5%; with K-562 leukemia, 48.2%. Moreover, the growth in the experiment with MALME-3M melanoma is 32.2%; in the experiment with MDA-MB-231 breast, 69.1%; in the experiment with RXF 393 renal, 26.9%; in the experiment on SF-268 CNS, 59.3%; with SF-295 CNS, 26.4%; in the experiment on SF-539 CNS, 56.3%. Further, the growth in the experiment with UACC-257 melanoma is 71.7%; with M14 melanoma it was 16.4%.
